# Assay outcomes deposited in PubChem BioAssay by The Scripps Research Institute Molecular Screening Center.
# A selection: hits, their analogues and other compounds. The true share with any hit is near 2.4%.
# M1 PAM: potentiates human M1 receptor response to acetylcholine; AID 588819; CHO-K1 hM1, Fluo-8 calcium fluorescence, ACh EC20; 0% = ACh EC20, 100% = maximal ACh; hit rate 0.088% among 360,000; P11229; activation, % at 3 µM; in the data active means activation above about 19%, passing the limit was not always enough
# Target sequence (P11229 whole entry, looked up): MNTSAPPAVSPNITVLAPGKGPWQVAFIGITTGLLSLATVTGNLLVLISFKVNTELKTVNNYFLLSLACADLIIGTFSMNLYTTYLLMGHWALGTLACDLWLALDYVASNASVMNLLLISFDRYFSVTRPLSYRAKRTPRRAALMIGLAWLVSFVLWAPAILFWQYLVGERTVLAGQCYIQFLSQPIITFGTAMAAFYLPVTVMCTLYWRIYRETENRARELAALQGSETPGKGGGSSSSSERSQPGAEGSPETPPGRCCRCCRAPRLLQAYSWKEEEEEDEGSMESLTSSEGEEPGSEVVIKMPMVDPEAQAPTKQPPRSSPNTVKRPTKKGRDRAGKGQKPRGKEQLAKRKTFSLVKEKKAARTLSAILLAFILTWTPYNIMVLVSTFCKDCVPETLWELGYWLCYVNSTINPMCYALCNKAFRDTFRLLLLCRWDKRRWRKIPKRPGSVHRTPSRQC
# M1 antag: human CHRM1 antagonism; inhibition, % at 3 µM; hit rate 1.3% among 360,000; P11229; CHO-K1 hM1, Fluo-8 calcium fluorescence, ACh EC80 antagonist; AID 588852;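 active means percent inhibition above its own plate's cutoff, namely the mean of that plate's compound wells plus 3 SD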;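 further: peak over basal fluorescence ratio during 140 s after agonist addition; 0% = ACh EC80 plus DMSO and 100% = DMSO alone without agonist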
# CHRM1 agonist: agonists of human M1 muscarinic receptor; AID 588814; activation, % at 3 µM; P11229; hit rate 0.33% among 360,000; CHO-K1 hM1, Fluo-8 calcium fluorescence, agonist mode; 0% DMSO, 100% acetylcholine EC100;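 active means activation above the run's mean compound activation plus 3 SD, cut at about 16% in these data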;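 further: peak over basal fluorescence ratio within a 140 s kinetic read after compound addition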
# CHO-K1 Ca antag: M1 antagonist counterscreen hit in parental CHO-K1 cells | ATP-induced calcium, Fluo-8 fluorescence | inhibition, % at 3 µM | hit rate 0.6% among 360,000 | AID 602250;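 active means inhibition above a per-plate cutoff, the plate's mean sample inhibition plus 3 SD, cut at about 24% in these data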;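 further: 0% = DMSO plus EC80 ATP and 100% = DMSO alone without ATP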
# M1 PAM parental: nonselective activator or artifact in parental CHO-K1 calcium assay; ATP EC20, Fluo-8 calcium fluorescence; 0% at ATP EC20, 100% at ATP max; activation, % at 3 µM; hit rate 0.02% among 360,000; AID 602247;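 active means activation above the run cutoff, the mean activation of all test compounds plus 3 SD, cut at about 40% in these data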;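 further: peak over basal fluorescence ratio in a 140 s read after ATP addition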
# M1 ag parental: counter-screen for M1 agonists: effect in parental CHO-K1 cells; hit rate 0.48% among 360,000; Fluo-8 calcium fluorescence; scaled to maximal ATP response, vehicle zero; activation, % at 3 µM; in the data active means activation above about 15%;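 further: untransfected CHO-K1 host cells lacking M1 receptor as counterscreen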
# * hit, by the source's call; . = no result given.
SMILES,M1 PAM,M1 antag,CHRM1 agonist,CHO-K1 Ca antag,M1 PAM parental,M1 ag parental
COc1ccccc1OC(C)C(=O)Nc1nc(-c2ccc(S(=O)(=O)N3CCOCC3)cc2)cs1 (stereo not given),-1,9,2,-1,24,3
CCN(CC(=O)Nc1cccc(S(=O)(=O)N(C)c2ccccc2)c1)Cc1cccs1,-2,1,-2,0,12,2
OC[C@@H]1CN(Cc2ccncc2)C[C@H](n2cnc3c(NCc4ccco4)ncnc32)O1,5,-8,-3,0,10,0
CSC1=NSC2=NC(=O)/C(=C\c3coc4ccccc4c3=O)C(=N)N12,-8,35*,45*,21,-7,20*
S=c1nc(-c2ccccc2)c(-c2ccccc2)n[nH]1,12,-20,-5,-17,3,1
CC(C)NC(=O)CN1CCN(Cc2nc(-c3cccs3)no2)CC1,1,14,-6,3,10,0
O=C(COc1ccc(Cl)cc1Cl)N/N=C/c1ccc[nH]1,1,-9,-3,-14,0,3
CCC1(c2ccc(Cl)cc2)NC(=O)N(CC(=O)NC2CCCC(C)C2C)C1=O (stereo not given),11,-22,7,-6,-6,0
COCCNC(=O)CN1C(=O)CSc2cc(S(=O)(=O)N3CCCCCC3)ccc21,8,-9,-1,35*,-10,0
COc1ccc(OC)c(NC(=O)c2cnc3n(c2=O)CCS3)c1,3,-4,-3,26*,-15,0
O=C(CCCc1ccccn1)c1cccc2ccccc12,6,-19,-6,-9,9,0
O=[N+]([O-])c1ccc(N/N=C/c2cn(Cc3ccc(F)cc3)c3ccccc23)nc1,-6,0,-10,-9,21,2
N#CC1=C(N)OC2=C(C(=O)CCC2)C1c1ccc2c(c1)OCO2 (stereo not given),-3,4,-9,2,13,0
Cn1c(N2CCN(C(=O)Nc3ccc(F)cc3)CC2)nc2ccccc21,1,-4,-3,8,-3,1
CCOC(=O)C1=C[C@@H](C(C)(C)C)N(S(=O)(=O)c2ccc(C)cc2)[C@H]1c1ccccc1Cl,-17,25,-4,24*,-5,1
O=C1NC2(c3ccccc3)NC(=O)NC2(c2ccccc2)N1 (stereo not given),2,-6,-4,4,25,1
COc1ccc2nc(C)cc(SCC(NC(C)=O)C(=O)OC(C)C)c2c1 (stereo not given),-7,11,-4,26*,-25,1
CC(C)(CNC(=O)Cc1ccc(NS(=O)(=O)c2cccc(C(F)(F)F)c2)cc1)N1CCOCC1,-13,34*,-6,10,-11,0
CN(C)C(C)(C)/C=C/C(O)(c1ccccc1)c1ccccc1,-26,100*,-8,-9,-1,3
COCCn1nnnc1C(c1cccc(OC)c1OC)N1CCN(C2CCCCC2)CC1 (stereo not given),24*,-81,-2,-4,14,0
CC(C)(C)NC(=O)CSc1nc(Cc2ccccc2)nc2ccccc12,5,-9,-3,-11,18,0
c1ccc(CN2CCC(N3CCN(Cc4ccc5c(c4)OCO5)CC3)CC2)cc1,-18,24,-4,-10,11,4
O=C(O)c1ccc2c(=O)n(-c3ccc(F)cc3)c(=S)[nH]c2c1,23,38*,-1,-7,14,0
CC(CCc1ccc(O)cc1)N1CCC(Oc2ccc(C(=O)N3CCCC3)cc2)CC1 (stereo not given),-9,11,-6,-7,0,1
CC(C)CCCN1C(Nc2ccccc2)=NC[C@@H]1C,13,-12,-7,-11,8,1
SMILES,M1 PAM,M1 antag,CHRM1 agonist,CHO-K1 Ca antag,M1 PAM parental,M1 ag parental
CCOC(=O)c1[nH]ncc1CN1CCCC(C(=O)c2ccc(C(C)(C)C)cc2)C1 (stereo not given),-10,38*,-6,-6,-7,1
CN(Cc1ccccc1)S(=O)(=O)c1ccc(NS(=O)(=O)Cc2ccccc2)cc1,-15,30*,-4,22,-9,2
CCC(=O)N1N=C(c2cccs2)CC1c1ccco1 (stereo not given),4,-2,-11,11,1,-1
CN(C)S(=O)(=O)c1ccc(-c2csc(N/N=C/c3ccco3)n2)cc1,-16,51*,6,13,-21,15
Oc1cc(-c2cccnc2)cc2cccnc12,-1,4,-4,72*,-19,-1
CCN(CC)C1CCN(Cc2c(C(=O)N3CCCCCCC3)nc3ccc(Cl)cn23)C1 (stereo not given),-12,32*,-6,1,-24,0
O=C(Nc1ccccc1C(=O)NCCCN1CCOCC1)c1ccc(Cl)cc1,19,-5,4,-11,-7,2
CCN1C(=O)[C@H]2[C@@H](c3ccc(C)cc3)N[C@]3(CCCN(Cc4ccc(F)cc4)C3=O)[C@H]2C1=O,-1,-9,-5,25*,-12,-1
CCN(CC)C(=O)N1CCC(NC(=O)Cc2ccccc2)CC1,1,-1,-1,26*,-6,0
CCCCN(CCCC)c1ccc(C(=O)c2ccccc2C(=O)O)c(O)c1,-12,5,37*,-1,8,15*
CN1CCC(OC2c3ccccc3CCc3ccccc32)CC1,-30,99*,-6,-11,12,3
C=CCn1c(-c2csc3c2CCC(C)C3)n[nH]c1=S (stereo not given),-13,0,-13,7,-7,0
Cc1ccc(NC(=S)NCCSc2ccc(Cl)cc2)cc1,-26,56*,-6,9,-11,3
CCOC(=O)c1csc(NC(=O)c2ccc(S(=O)(=O)N(CC)CC)cc2)n1,7,-5,-2,-10,14,15*
Cc1cc(C)nc(NC(=NCc2ccc3c(c2)OCO3)NC(=O)Nc2ccccc2)n1,-14,32*,-7,2,-4,0
O=C(c1ccccc1)c1ccc2ccccc2c1,-1,-4,-6,-9,5,0
Cc1sc2ncnc(NCCCN3CCCC3=O)c2c1C,7,-1,-3,-8,16,18*
CCNc1nc(-c2sc(NC(=O)C(C)(C)C)nc2C)c(-n2cc(-c3ccccc3)nn2)s1,.,.,.,21,-3,13
